The panel holds about 83,000 compounds, 20% with a hit somewhere; the sample as a whole holds those more often.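 Each cell line was grown in a 96-well plate and treated with one concentration of compound for 48 hours. Values below 10 were considered active.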
Assays:
Test in all cases: NCI-60 one-dose screen, 48 h (100 = growth as untreated, 0 = no growth, -100 = all killed)
Details in all cases: 10 µM unless noted
NCI-H23 lung = test system: NCI-H23 lung
NCI-H226 lung = test system: NCI-H226 lung
NCI-H322M lung = test system: NCI-H322M lung
HOP-62 NSCLC = test system: HOP-62 NSCLC
NCI-H460 lung = test system: NCI-H460 lung
HOP-92 NSCLC = test system: HOP-92 NSCLC
NCI-H522 lung = test system: NCI-H522 lung
A549/ATCC NSCLC = test system: A549/ATCC NSCLC
786-0 renal = test system: 786-0 renal
COLO 205 colon = test system: COLO 205 colon
DU-145 prostate = test system: DU-145 prostate
K-562 leukemia = test system: K-562 leukemia
MALME-3M melanoma = test system: MALME-3M melanoma
MDA-MB-231 breast = test system: MDA-MB-231 breast
RXF 393 renal = test system: RXF 393 renal
SF-268 CNS = test system: SF-268 CNS
SF-539 CNS = test system: SF-539 CNS
UACC-257 melanoma = test system: UACC-257 melanoma
M14 melanoma = test system: M14 melanoma
SF-295 CNS = test system: SF-295 CNS

Measured: growth

CC(C)c1ccccc1NC(=O)N1CCC(C(C)C)CC1
inactive: NCI-H23 lung 107% | NCI-H226 lung 95.4% | NCI-H322M lung 97.7% | HOP-62 NSCLC 107% | NCI-H460 lung 107% | HOP-92 NSCLC 95.8% | NCI-H522 lung 106% | A549/ATCC NSCLC 101% | 786-0 renal 103% | COLO 205 colon 117% | DU-145 prostate 112% | K-562 leukemia 99.4% | MALME-3M melanoma 105% | MDA-MB-231 breast 117% | RXF 393 renal 101% | SF-268 CNS 115% | SF-539 CNS 111% | UACC-257 melanoma 95.8% | M14 melanoma 107%

CCCCCCCCCCCCCCCCOc1ccccc1NC(=O)CC(C)=O
inactive: NCI-H23 lung 111% | NCI-H226 lung 105% | NCI-H322M lung 109% | HOP-62 NSCLC 112% | NCI-H460 lung 112% | HOP-92 NSCLC 96.4% | NCI-H522 lung 87.1% | A549/ATCC NSCLC 91.7% | 786-0 renal 59.8% | COLO 205 colon 131% | DU-145 prostate 92% | K-562 leukemia 87.1% | MALME-3M melanoma 117% | MDA-MB-231 breast 87.4% | RXF 393 renal 107% | SF-268 CNS 103% | SF-539 CNS 94.5% | UACC-257 melanoma 117% | M14 melanoma 109%

ON1CCCC1
inactive: NCI-H23 lung 108% | NCI-H226 lung 103% | NCI-H322M lung 108% | HOP-62 NSCLC 108% | NCI-H460 lung 109% | HOP-92 NSCLC 92.4% | NCI-H522 lung 91.9% | A549/ATCC NSCLC 100% | 786-0 renal 98.4% | COLO 205 colon 113% | DU-145 prostate 113% | K-562 leukemia 90.7% | MALME-3M melanoma 106% | MDA-MB-231 breast 114% | RXF 393 renal 107% | SF-268 CNS 106% | SF-539 CNS 108% | UACC-257 melanoma 102%

CC(CO)(CO)C(=O)O
inactive: NCI-H23 lung 110% | NCI-H226 lung 96.8% | NCI-H322M lung 99.3% | HOP-62 NSCLC 95.7% | NCI-H460 lung 105% | HOP-92 NSCLC 86.3% | NCI-H522 lung 101% | A549/ATCC NSCLC 102% | 786-0 renal 105% | COLO 205 colon 109% | DU-145 prostate 105% | K-562 leukemia 101% | MALME-3M melanoma 90.4% | MDA-MB-231 breast 108% | RXF 393 renal 99.5% | SF-268 CNS 104% | SF-539 CNS 97.9% | UACC-257 melanoma 98.4% | M14 melanoma 103%

O=C(O)CC1=CCCCC1
inactive: NCI-H23 lung 98.9% | NCI-H226 lung 103% | NCI-H322M lung 98.7% | HOP-62 NSCLC 98.3% | NCI-H460 lung 106% | HOP-92 NSCLC 82.8% | NCI-H522 lung 101% | A549/ATCC NSCLC 98.5% | 786-0 renal 95.2% | COLO 205 colon 108% | DU-145 prostate 102% | K-562 leukemia 102% | MALME-3M melanoma 90.8% | MDA-MB-231 breast 98% | SF-268 CNS 93.4% | SF-295 CNS 95.2% | SF-539 CNS 98.4% | UACC-257 melanoma 100% | M14 melanoma 95.8%

O=S(=O)(c1ccc(NC(=S)NCc2cccnc2)cc1)N1CCCCC1
inactive: NCI-H23 lung 87% | NCI-H226 lung 86.7% | NCI-H322M lung 91.4% | HOP-62 NSCLC 83.1% | NCI-H460 lung 63% | HOP-92 NSCLC 86.2% | NCI-H522 lung 19.1% | A549/ATCC NSCLC 65.2% | 786-0 renal 93.8% | COLO 205 colon 63% | DU-145 prostate 46.9% | K-562 leukemia 33% | MALME-3M melanoma 90.3% | MDA-MB-231 breast 95.1% | SF-268 CNS 72.6% | SF-539 CNS 31.9% | UACC-257 melanoma 101% | M14 melanoma 39.7%

CCc1ccccc1C(=O)N(CC)CC
inactive: NCI-H23 lung 103% | NCI-H226 lung 95.4% | NCI-H322M lung 105% | HOP-62 NSCLC 103% | NCI-H460 lung 104% | HOP-92 NSCLC 107% | NCI-H522 lung 105% | A549/ATCC NSCLC 97.1% | 786-0 renal 101% | COLO 205 colon 111% | DU-145 prostate 104% | K-562 leukemia 106% | MALME-3M melanoma 102% | MDA-MB-231 breast 100% | SF-268 CNS 97.5% | SF-295 CNS 97.6% | SF-539 CNS 94.9% | UACC-257 melanoma 103% | M14 melanoma 103%

C=C1SC(=Nc2c(C)cccc2C)N(c2nc(Cl)nc(Cl)n2)C12CCCCC2
inactive: NCI-H23 lung 103% | NCI-H226 lung 104% | NCI-H322M lung 85.4% | HOP-62 NSCLC 105% | NCI-H460 lung 110% | HOP-92 NSCLC 105% | NCI-H522 lung 82.9% | A549/ATCC NSCLC 96.2% | 786-0 renal 99.9% | COLO 205 colon 109% | DU-145 prostate 108% | K-562 leukemia 95.2% | MALME-3M melanoma 90.3% | MDA-MB-231 breast 115% | RXF 393 renal 106% | SF-268 CNS 107% | SF-539 CNS 116% | UACC-257 melanoma 94.6% | M14 melanoma 97.9%

Cn1c2ccccc2c2nnc(NCCCCO)nc21
inactive: NCI-H23 lung 84.3% | NCI-H226 lung 83.9% | NCI-H322M lung 99.3% | HOP-62 NSCLC 81.6% | NCI-H460 lung 100% | HOP-92 NSCLC 84.1% | NCI-H522 lung 95.3% | A549/ATCC NSCLC 92.6% | 786-0 renal 98.8% | COLO 205 colon 103% | DU-145 prostate 103% | K-562 leukemia 99.7% | MALME-3M melanoma 98.3% | MDA-MB-231 breast 99.3% | SF-268 CNS 91.1% | SF-295 CNS 113% | SF-539 CNS 92.6% | UACC-257 melanoma 113% | M14 melanoma 88%
